High-throughput results: PubChem BioAssay, several laboratories
Only some compounds are listed: those with a hit (about 1.7% of all), similar ones and a draw of the others.
SSB-PriA inh – blocks PriA binding to SSB C-terminal tail; 430,000 tested, 0.6% active; inhibition, % at 33 µM; AID 1272365; AlphaScreen SSBct-PriA binding, biotinylated peptide; in the data active = inhibition mostly above about 37%, no sharp cut-off; inactive = mostly below about 20%;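 also: plate controls were negative control peptide for no effect and reference peptide for full effect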
BJeLR viability – kills HRASV12-expressing BJeLR cells; inhibition, % (test concentration not listed); BJeLR (HRASV12) viability, CellTiter-Glo ATP luminescence, 48 h; AID 1554; 300,000 tested, 0.17% active; in the data active = inhibition above about 50%
PfHsp40 rescue – rescue of PfHsp40-mediated yeast toxicity; S. cerevisiae expressing PfHsp40, growth rescue, ATP luminescence; growth rescue, % at 12.5 µM; 340,000 tested, 0.68% active; AID 504582; in the data active = growth rescue above about 28%, passing the limit was not always enough;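 also: yeast W303a lacking pdr1 and pdr3 grown in galactose medium; growth measured after three days at 30 °C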
PrP UTR inh – suppresses PrP 5' UTR mRNA reporter expression; 340,000 tested, 0.35% active; inhibition, % (test concentration not listed); cell-based PrP 5' UTR mRNA reporter, plate reader; in the data active = inhibition above about 52%; also: 0 = median of the neutral control wells
Yp Topo-I inh – Y. pestis Topo-I inhibition via cleavage products | Y. pestis Topo-I cleavage product accumulation, plate reader | activity, % at 10 µM | 360,000 tested, 0.064% active | AID 504884; in the data active = activity above about 50%, passing the limit was not always enough
PrPC surface inh – inhibitors of human cell surface prion protein PrPC. inhibition, % at 13.8 µM. 370,000 tested, 0.43% active. TR-FRET read-out. P04156; in the data active = inhibition above about 24%; also: 0% = median of the test wells and 100% = reference compound wells
* marks the source's active call; other numbers are inactive results; i = inactive; nt = no result shown; ! = not confirmed by another sample.

SMILES	SSB-PriA inh	BJeLR viability	PfHsp40 rescue	PrP UTR inh	Yp Topo-I inh	PrPC surface inh
COc1ccccc1Nc1ncccc1[N+](=O)[O-]	60.4*	-1.6	-0.8	-27.3	-11.2	-14.9
CC(C)CN(C1CCS(=O)(=O)C1)S(=O)(=O)c1ccc2ccccc2c1 (stereo not given)	-5.8	-0.1	-1.1	-5.3	17.6	8.0
COc1ccccc1NC(=O)CSc1nnc(-c2ccncc2)n1Cc1ccco1	55.8*	nt	nt	nt	nt	nt
CS(=O)(=O)N(CCC(=O)O)Cc1ccccc1	-27.1	-5.1	76.7*	-9.1	0.2	-5.4
CN(C)CCCOC(=O)C1c2ccccc2Oc2ccccc21	-15.0	-2.4	43.6*	-13.7	-5.4	-10.1
CCc1ccc2c(c1)C(C)(C)C1(/C=C/c3ccco3)NC(=O)CCN21 (stereo not given)	50.0*	nt	nt	nt	nt	nt
Cc1nn(-c2ccccc2)c(N2CCCC2)c1/C=N/Nc1ccc(S(N)(=O)=O)cc1[N+](=O)[O-]	nt	19.4	-0.8	-9.5	1.3	-2.3
CCN(Cc1ccccc1)S(=O)(=O)c1ccc(C(=O)N(CCCN(C)C)c2nc3c(C)c(C)ccc3s2)cc1	39.0*!	4.0	1.4	-17.0	4.1	-13.1
Cc1ccc(S(=O)(=O)NC(=O)NCc2ccc3c(c2)OCO3)cc1	-2.9	-3.2	54.6*	-1.5	1.5	-1.2
O=C(CSc1nccn1-c1ccc(C(=O)NCc2ccccc2)cc1)Nc1cc(F)ccc1F	26.0	nt	nt	nt	nt	nt
Cc1ccc(NS(=O)(=O)c2ccc(NC(=O)CN(c3cc([N+](=O)[O-])ccc3C)S(C)(=O)=O)cc2)c(C)c1	25.4	65.0*	0.5	-22.9	-5.3	-6.7
CCOC(=O)C(C)Sc1nc(-c2ccccn2)ncc1OC (stereo not given)	90.1*	4.0	0.3	-11.1	5.6	4.7
COc1ccc(C)cc1NC(=O)CSc1nnc(COc2ccccc2)n1Cc1ccco1	-1.5	-5.2	0.7	-13.5	20.5	13.6
CCN=C1NN=C(c2cc(C)n(CCc3ccccc3)c2C)CS1	-7.2	nt	1.5	-46.7	-7.8	-8.1
CSc1ccccc1NC(=O)CC1Nc2cc(C)c(C)cc2NC1=O (stereo not given)	9.0	nt	nt	nt	nt	nt
CC(C)(Oc1ccc(Cl)cc1)C(=O)NCCn1nc(-c2ccccn2)cc1C1CC1	8.0	nt	nt	nt	nt	nt
COc1ccc2[nH]c(=O)c(CN(Cc3cccs3)S(=O)(=O)c3cccc4nsnc34)cc2c1	-11.8	52.5*	0.2	-45.3	9.6	1.3
C[C@H]1COC(=O)[C@H](Cc2ccc(F)cc2)C/C=C\C[C@@H](CC(=O)N(CCO)Cc2ccccc2)C(=O)N1	-17.4	nt	55.3*	-20.4	27.2	2.1
O=C(NC(=S)N1CCN(c2ccc(C(F)(F)F)cc2[N+](=O)[O-])CC1)c1cccs1	51.2*	-4.6	122.4*	-10.0	-3.7	-2.4
O=C(Nc1nc(-c2ccc(Cl)c(Cl)c2)cs1)c1ccc2c(c1)OCCO2	-19.0	nt	nt	nt	nt	nt
CSCCC1NC(=O)N(CC(=O)N2CCc3ccccc3C2)C1=O (stereo not given)	0.1	nt	49.9*	-6.9	2.5	-3.6
O=C(N/N=C/c1ccc([N+](=O)[O-])s1)c1ccccc1	nt	-5.6	149.8*	8.1	2.1	-41.9
Cc1c(Cl)cccc1S(=O)(=O)NCCC(O)c1cccs1 (stereo not given)	3.0	nt	nt	nt	nt	nt
COc1cc2sc(=NC(=O)c3ccnn3C)n(CCSC)c2cc1OC	-15.0	nt	nt	nt	nt	nt
Cc1cc(/C=C2\SC(=S)N(C)C2=O)c(C)n1-c1ccccc1O	-9.3	0.0	0.8	12.5	-4.8	-2.6
SMILES	SSB-PriA inh	BJeLR viability	PfHsp40 rescue	PrP UTR inh	Yp Topo-I inh	PrPC surface inh
NC(=O)c1c(Br)n(C2OC(CO)C(O)C2O)c2ncnc(N)c12 (stereo not given)	-4.4	nt	-1.6	16.4	2.7	0.3
COC(=O)c1ccc(Cn2cnc3c(sc4nc(N5CCOCC5)c5c(c43)CCCC5)c2=O)o1	-8.1	-6.1	3.1	-7.8	52.0*	6.1
CCC(ONc1ccccc1C(F)(F)F)(C(=O)NN(C)C)c1ccccc1 (stereo not given)	3.5	nt	54.1*	2.3	-5.0	3.7
COc1cc2c(cc1OC)-c1c(OC)c(OC)cc3c1[C@H](C2)N(C)CC3	73.2*	-3.2	0.0	10.6	-6.7	-45.5
O=c1n(Cc2ccccn2)nc(-c2ccco2)n1C1CC1	0.0	nt	nt	nt	nt	nt
COc1ccc2cnn(CCOc3cc(C)ccc3C(C)C)c(=O)c2c1OC	-20.7	-8.3	319.8*	-6.9	19.5	-3.5
c1ccc(-c2nc(N3CCCCCC3)c3ccccc3n2)nc1	86.7*	48.8	-0.5	-11.4	18.2	2.3
Oc1c(CN2CCCCC2)ccc2cccnc12	-7.0	nt	46.7*	19.8	5.0	5.5
O=C(Nc1nc(-c2ccccn2)cs1)c1cc(S(=O)(=O)N2CCOCC2)ccc1Cl	116.0*	nt	nt	nt	nt	nt
COc1cc(NCCC(=O)c2cccs2)c(OC)cc1Cl	39.5*	10.6	0.9	-3.5	-14.7	-9.0
Cc1occc1C(=O)NC(C)C12CC3CC(CC(C3)C1)C2 (stereo not given)	-10.9	-4.6	104.7*	-1.6	0.9	-0.8
COc1ccccc1-c1nc2n(n1)C(c1ccccc1Cl)C(C(N)=O)=C(C)N2 (stereo not given)	-2.8	-11.1	-0.9	-3.5	-1.0	-5.4
O=C(CSC1=Nc2ccccc2C2=NC(c3ccccc3)C(=O)N12)N1CCN(c2ccccc2F)CC1 (stereo not given)	-9.0	nt	nt	nt	nt	nt
COc1ccc(C(=O)CC(=O)c2ccccc2O)cc1	-12.5	-10.7	-0.6	-59.1	-11.1	-1.2
O=c1c2cc(-c3ccc(Cl)cc3)nn2ccn1Cc1cccc(F)c1	4.0	nt	nt	nt	nt	nt
CC(C)[C@]12O[C@H]1[C@@H]1O[C@]13[C@]1(O[C@H]1C[C@H]1C4=C(CC[C@@]13C)C(=O)OC4)[C@@H]2O	nt	68.2*	nt	nt	nt	nt
CC1C(=O)OC(c2ccc(Cl)cc2)C(C)(C)C1=O (stereo not given)	21.4	-2.4	-0.4	-3.9	-1.5	4.4
COc1ccc(C=O)cc1OS(=O)(=O)c1ccc(NC(C)=O)cc1	2.5	-4.0	41.6*	-3.8	-2.4	7.2
O=[N+]([O-])c1cc(C=NN2CCCCC2)ccc1Cl	43.4*	nt	nt	nt	nt	nt
CNc1ccc2oc(C[C@H]3O[C@@]4(CC[C@H]3C)O[C@H]([C@H](C)C(=O)c3ccc[nH]3)[C@H](C)C[C@H]4C)nc2c1C(=O)O	-3.0	30.8	142.8*	5.6	-6.7	-5.3
O=C(Nc1ncnc2c1CCC2)C1CCN(S(=O)(=O)c2ccc(F)cc2)CC1	6.0	nt	nt	nt	nt	nt
O=C(Cc1cccc2ccccc12)N/N=C/c1ccc(Sc2cccc3cccnc23)o1	i	-4.5	nt	nt	nt	6.2
Cc1c(C(=O)NN)sc2nc3n(c(=N)c12)CCC3	-13.0	nt	nt	nt	nt	nt
COc1cc2[nH]c3c(=O)n(CC(=O)NCc4ccc(Cl)cc4)cnc3c2cc1OC	6.0	nt	nt	nt	nt	nt
CSc1ccc(S(=O)(=O)NCCCn2ccnc2)cc1	2.3	-1.7	-1.0	-8.7	0.6	6.9
SMILES	SSB-PriA inh	BJeLR viability	PfHsp40 rescue	PrP UTR inh	Yp Topo-I inh	PrPC surface inh
O=C(NCCOc1ccc(-c2ccccn2)nn1)[C@H]1CC(=O)N(c2cccc(Br)c2)C1	100.0*	nt	nt	nt	nt	nt
O=C(CSc1ncnc2[nH]ncc12)Nc1nc(-c2ccco2)c(-c2ccco2)s1	12.0	nt	nt	nt	nt	nt
COc1cc(C(=O)Nc2nnc(-c3cc(C)n(C)n3)o2)cc(OC)c1OC	-4.0	nt	nt	nt	nt	nt
O=C(NCCn1ncc2c(=O)n(Cc3cccc(Cl)c3)cnc21)c1ccc(F)c(F)c1	-4.0	nt	nt	nt	nt	nt
CCN(c1cccc(C)c1)C(C(=O)Nc1ccc(OC)cc1)c1cc2c(cc1[N+](=O)[O-])OCO2 (stereo not given)	40.1*	-0.8	-1.0	-14.9	10.6	5.6
Nn1c(SC/C=C/c2ccccc2)nnc1-c1cccnc1	-3.1	4.3	0.0	1.7	2.4	-3.1
